# PubChem BioAssay AID1745849 (National Center for Advancing Translational Sciences (NCATS), 2022)
# The whole screen tested about 2,100 compounds, of which about 320 (15%) were called active. Another 52% or so got no clear call; they are omitted. Calls follow the shape of the dose curve; as a rule, active = well fitted cell-killing curve with a large enough effect; inconclusive = small, poorly fitted or top-dose-only effect, or effect the other way; inactive = flat fitted curve, though single readings scatter. This is one part of the list. A call without a number means that no potency is given here.
# Test: Viability Counterscreen for CMV-Luciferase Assay of Inhibitors of ATXN expression; also: nearly all actives have a fitted effect of over 55% in size
# Conditions: HEK-293 CMV-luciferase cells viability, protease fluorescence, 24 h
# Outline: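 Fluorescence from cleaved Gly-Phe-AFC (25 uM final, 30 min, ex 405/em 540 nm) reported viability, and the luciferase signal of the same CMV-reporter HEK-293 wells was read 5 min after SteadyGlo addition. Dosing lasted 24 hr.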
# Potency is read from the fitted curve at half-maximal effect.
row,SMILES,Potency
1,Cn1c2c(c(=O)[nH]c1=O)C(c1cccc(O)c1)C1=C(N2)c2ccccc2C1=O (stereo not given),11.2 µM (active)
2,CC(=O)Nc1ccc(CNc2nc(NC(C)C)nc3cc(-c4ccccc4)sc23)cc1,25.1 µM (active)
3,O=C(c1ccco1)N(CCCN1CCOCC1)c1nc(-c2ccc(Cl)cc2)cs1,inactive
4,O=C(CP(=O)(c1ccccc1)c1ccccc1)N/N=C/c1cc(Br)cc(Br)c1O,inactive
5,C=CCn1c(C)c(/C=C/c2cc[n+](C)cc2)c2ccccc21,inactive
6,CCN(CC)c1ccc(C(=O)N/N=C/c2ccccc2OC(F)F)cc1,inactive
7,CSc1cccc(NC(=O)c2ccc(CN3CCc4ccccc4C3)cc2)c1,inactive
8,Cc1ccc2c(c1)-c1c(cnn1CC(=O)N1CCCN(Cc3ccccc3F)C1)CO2,inactive
9,C=CCc1cccc(CNc2nc3ccccc3n2C(C)C)c1O,inactive
10,Cc1cc(Cl)c(C(=O)Nc2cccc(C(F)(F)F)c2)c(C)n1,inactive
11,CCCCCn1c(=N)n(CC(O)COc2ccccc2OC)c2ccccc21 (stereo not given),3.16 µM (active)
12,Cc1c(N=C2C=CC(=O)c3ccccc32)c(=O)n(-c2ccccc2)n1C,28.2 µM (active)
13,Cn1c(SCC(=O)N/N=C/c2ccc([N+](=O)[O-])s2)nnc1-c1ccccc1,20 µM (active)
14,CCC(C)(C)c1ccc(OCCCC[n+]2ccccc2)c(C(C)(C)CC)c1,inactive
15,Cc1onc(-c2ccccc2)c1C(=O)Nc1ccc(S(=O)(=O)NC(C)(C)C)cc1,inactive
16,CC(C)=CCc1c(O)cc2oc3c(CC=C(C)C)c(O)c(O)c(CC=C(C)C)c3c(=O)c2c1O,inactive
17,COC(=O)c1cc(Cl)ccc1NCC(N)c1ccccc1 (stereo not given),inactive
18,N#Cc1ccccc1NC(=O)C1SC(=Nc2ccccc2)C(C(=O)Nc2ccc(Cl)cc2)=C1N (stereo not given),inactive
19,COC(=O)N/N=C/c1cn(CC(C)COc2ccccc2)c2ccccc12 (stereo not given),inactive
20,Cc1ccc(/C=C2\SC(=S)N(CCCC(=O)Nc3ccc(O)cc3)C2=O)cc1,inactive
21,CC(NC(=O)Nc1cccc([N+](=O)[O-])c1)c1ccc2c(c1)OCO2 (stereo not given),inactive
22,O=C(Nc1nc(-c2ccccn2)cs1)c1cc(Cl)ccc1[N+](=O)[O-],3.16 µM (active)

row,SMILES,Potency
1,Cc1ccc(C(=O)NNC(=O)CCCN2C(=O)/C(=C/c3ccccc3Cl)SC2=S)cc1,inactive
2,O=C(N/N=C/c1ccccc1O)c1cccc(C(F)(F)F)c1,inactive
3,COc1ccc(C(=O)NNC(=S)NC(=O)C(C)(C)C)cc1,25.1 µM (active)
4,O=C(N/N=C\c1cc(Br)ccc1O)c1ccc(S(=O)(=O)N2CCCCC2)cc1,inactive
5,COc1cc(/C=C2\SC(=O)N(CC(=O)Nc3ccccc3F)C2=O)cc(Cl)c1O,inactive
6,O=C(Nc1nc(-c2ccccc2)cs1)c1ccccc1NS(=O)(=O)c1ccc(F)cc1,3.16 µM (active)
7,Cc1ccc(C)n1-c1ccc(C(=O)N2CCC(C(N)=O)CC2)cc1,inactive
8,Nc1nc(NCCCN2CCOCC2)nc(Nc2cccc(Cl)c2)c1[N+](=O)[O-],inactive
9,O=C(NN=C1CCCC1)c1cc(-c2ccc(F)cc2)nc2ccccc12,inactive
10,COCC(C)n1c(C)cc(C(=O)COC(=O)c2cccn2C)c1C (stereo not given),inactive
11,O=S(=O)(c1ccc2c(c1)OCCO2)N1CCC(c2nc3ccc(Cl)cc3[nH]2)CC1,inactive
12,Cc1cc(SCC(=O)N/N=C/c2ccc(O)cc2O)nc2ccccc12,12.6 µM (active)
13,COc1ccc(S(=O)(=O)N(C)C)cc1NC(=O)C1CCN(c2ncnc3sc(C)c(C)c23)CC1,inactive
14,O=C(Nc1nc(-c2ccccn2)cs1)c1ccc(F)c(S(=O)(=O)N2CCOCC2)c1,5.01 µM (active)
15,OC(c1ccccc1)(c1nc(-c2cc3ccccc3o2)cs1)C(F)(F)F (stereo not given),inactive
16,CCc1ccc(/C=C/C(=O)c2cc(Br)ccc(=O)c2O)cc1,28.2 µM (active)
17,CCN(CC)c1ccc(/C=C/c2cccc[n+]2C)c(OC)c1,14.1 µM (active)
18,NC(=O)c1cc([N+](=O)[O-])ccc1NCc1ccc(N)cc1,22.4 µM (active)
19,OC1(c2ccc(Br)cc2)CCNCC1,inactive
20,C/C(=N\NC(=O)c1ccc(CN2CCc3ccccc3C2)cc1)c1ccccc1O,inactive
21,C=CCn1cnc2c(c1=O)c1nc3ccccc3nc1n2/N=C/c1cc(OC)c(OC)c(OC)c1,11.2 µM (active)
22,CCCc1nc(C)cc(N2CCN(c3ccccc3)CC2)n1,inactive

row,SMILES,Potency
1,CS(=O)(=O)Nc1ccccc1C(=O)Nc1cc(Cl)cc(Cl)c1,inactive
2,CC(C)C(=O)NC(c1ccccc1)c1cc([N+](=O)[O-])c2cccnc2c1O (stereo not given),20 µM (active)
3,O=c1oc2ccccc2c(O)c1Cc1cc(Cl)c2cccnc2c1O,inactive
4,O=C(CC1Sc2ccccc2NC1=O)NNc1cccc(Cl)c1Cl (stereo not given),inactive
5,O=C1C=Cc2cccc3ccc(O)c1c23,inactive
6,COc1ccc(N(CC(=O)N2CCN(c3ccc(Cl)cc3)CC2)S(=O)(=O)c2c(C)n[nH]c2C)cc1,inactive
7,CCCCNC(=NCc1cccc(C(F)(F)F)c1)Nc1ccccc1,inactive
8,CC[C@]12c3[nH]c4ccc(Cl)cc4c3CCN1C(=O)[C@@H](CC(=O)NCC13CC4CC(CC(C4)C1)C3)C[C@@H]2C(=O)N1CCN(C(=O)c2ccco2)CC1,3.16 µM (active)
9,Cc1ccc(NC(=O)C2CCN(S(=O)(=O)c3ccc(N4CCCC4=O)cc3)CC2)cc1Cl,inactive
10,Cc1sc(NC(=O)c2cc(-c3ccc(Cl)cc3)nc3ccccc23)c(C(N)=O)c1C,8.91 µM (active)
11,Cc1cc(Cl)ccc1-c1cc2nc(NCCCN(C)C)n(C)c(=O)c2s1,inactive
12,CCCCC(=O)NNC(=S)NC(=O)c1ccc(C)cc1,inactive
13,CCOC(=O)C(C(C)=O)c1c(Br)c(O)c(O)c2c(C(=O)c3ccc(C)cc3)coc12 (stereo not given),10 µM (active)
14,CCc1ccc(C(=O)NNC(=O)C2CCN(c3ncnc4sc(C)c(C)c34)CC2)cc1,inactive
15,COc1cccc(-c2nn(C)c3sc(C(=O)NCCCN(C)Cc4ccccc4)cc23)c1,inactive
16,CCn1c(-c2ccc(C)cc2)nn(CC(=O)NCCc2ccccc2)c1=S,inactive
17,Cn1c(SCC(=O)N/N=C/c2ccc([N+](=O)[O-])s2)nnc1-c1ccc(Cl)cc1,10 µM (active)
18,CCCC/C(C)=N/NC(=O)c1cn(-c2ccccc2)nc1-c1ccccc1,inactive
19,O=C(N/N=C/c1cc([N+](=O)[O-])ccc1O)c1cccc2cc[nH]c12,7.94 µM (active)
20,CN1C2CCC1/C(=C\c1ccccc1)C(=O)/C2=C\c1ccccc1,10 µM (active)
21,COc1ccccc1N(C)S(=O)(=O)c1ccc(C(=O)Nc2ccc(N3CCOCC3)cc2)cc1,inactive
